According to PMC5540273 (PLoS ONE, 2017):

Legend:
Details in all cases: concentration: 1 μM, replicates: in singlicate; n = 1
[1] = system: TYK2(JH2domain-pseudokinase)
[2] = system: TYRO3
[3] = system: ULK1
[4] = system: ULK2
[5] = system: ULK3
[6] = system: T1, VEGFR2
T1 construct: gene KDR

[7] = system: T2, VPS34
T2 construct: gene PIK3C3

[8] = system: VRK2
[9] = system: WEE1
[10] = system: WEE2
[11] = system: WNK1
[12] = system: WNK2
[13] = system: WNK3
[14] = system: WNK4
[15] = system: T3, YANK1
T3 construct: gene STK32A

[16] = system: T4, YANK2
T4 construct: gene STK32B

[17] = system: T5, YANK3
T5 construct: gene STK32C

[18] = system: T6, YES
T6 construct: gene YES1

[19] = system: T7, YSK1
T7 construct: gene STK25

[20] = system: T8, YSK4
T8 construct: gene MAP3K19
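Note: KINOMEscan kinase panel screen.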

Structure (SMILES)	%Inh [1] [%]	%Inh [2] [%]	%Inh [3] [%]	%Inh [4] [%]	%Inh [5] [%]	%Inh [6] [%]	%Inh [7] [%]	%Inh [8] [%]	%Inh [9] [%]	%Inh [10] [%]	%Inh [11] [%]	%Inh [12] [%]	%Inh [13] [%]	%Inh [14] [%]	%Inh [15] [%]	%Inh [16] [%]	%Inh [17] [%]	%Inh [18] [%]	%Inh [19] [%]	%Inh [20] [%]
CCCCc1nn2ncccc2c1-c1ccnc(Nc2ccc(N3CCN(C)CC3)cc2)n1 [GW684941]	93	1	23	6	17	94	15	50	4	9	11	31	54	56	78	74	25	81	0	57
Cc1occc1-c1ncc(OC[C@@H](N)Cc2c[nH]c3ccccc23)cc1-c1ccc2[nH]nc(C)c2c1.O=C(O)C(F)(F)F [GSK682037]	0	0	4	0	3	7	3	78	5	8	11	7	0	0	96.5	95	94.5	38	17	99.5
c1ccc(-c2cnc3nccnn23)cc1 [AH20685]	3	0	5	0	0	0	0	0	33	0	0	2	1	0	6	0	0	0	0	0
COc1ccc(CNC(=O)NC2CCN(c3ccnc(Nc4ccc(F)cc4)n3)CC2)cc1 [GSK1379788]	35	0	0	0	0	0	17	14	39	0	0	7	23	27	7	0	0	0	0	14
Nc1ncc(-c2cccnc2)c2scc(-c3ccc4c(c3)CCN4C(=O)Cc3ccccc3)c12 [GSK683281]	0	15	7	0	10	30	29	0	22	17	17	28	12	0	21	10	29	28	27	46
COc1cc(Nc2nccc(-c3c(-c4cccc(NC(=O)c5c(F)cccc5F)c4)nn4ccccc34)n2)cc(OC)c1OC [GSK323521]	0	0	0	0	18	0	12	0	0	6	27	59	54	19	11	0	14	8	3	93.6
Cc1ccc(C)c(NC(=O)NC2CCN(c3ccnc(Nc4ccc(F)cc4)n3)C2)c1 (stereo not shown) [GSK1379720]	48	0	0	0	10	0	0	45	4	0	5	0	43	48	0	0	28	9	0	29
Clc1ccc(-c2nn3ncccc3c2-c2ccnc(Nc3ccc4c(c3)OCCO4)n2)cc1 [GW829116]	0	0	0	0	0	29	0	16	0	0	0	0	0	0	0	21	0	45	0	0
Cl.c1ccc(-c2ccc3c(Nc4ccc5[nH]ccc5c4)ccnc3c2)nc1 [GW440138]	27	0	0	0	6	98.3	0	40	8	6	0	13	35	55	0	0	0	40	0	51
O=C(Nc1n[nH]c2nc(-c3ccc(O)cc3)ccc12)C1CC1 [SB-710363]	0	0	2	21	29	26	0	0	0	1	32	0	0	70	0	0	0	0	0	92.2
Oc1cc(Nc2ccnc3cc(I)ccc23)ccc1F [GW552771]	25	54	9	0	29	31	0	36	0	0	1	4	34	35	10	22	31	26	0	79
Cl.c1ccc(-c2ccc3c(Nc4ccc5[nH]ncc5c4)ccnc3c2)nc1 [GW440137]	32	0	12	0	11	66	0	0	0	5	11	14	19	28	3	1	7	14	9	51
COc1cc(Nc2ncc3c(C)nc(-c4cc5ccccc5[nH]4)n3n2)cc(OC)c1OC [GW869516]	82	32	48	51	20	0	0	0	36	85	0	0	0	0	0	0	0	47	0	0
CN(C)S(=O)(=O)c1cc(-c2ccc3nccc(-c4cccc(S(N)(=O)=O)c4)c3c2)cnc1N [GSK1669921]	23	0	8	0	6	29	92.7	7	9	17	0	0	0	0	31	0	2	1	0	93.3
COc1cccc(-c2ccc3c(NC(=O)C4CC4)n[nH]c3n2)c1 [SB-710903]	64	0	0	0	9	0	0	66	14	15	45	57	66	87	0	2	0	13	0	92.3
CN(C)Cc1ccc(-c2ccc3c(Nc4ccc(Oc5ccccn5)cc4)ccnc3c2)o1 [GW567148]	18	38	19	0	5	17	0	4	0	2	17	14	46	19	0	0	20	64	0	30
COc1cccc(NC(=O)NC2CCN(c3ccnc(Nc4cc(OC)c(OC)c(OC)c4)n3)C2)c1 (stereo not shown) [GSK1379763]	38	0	3	0	88	43	20	0	20	0	8	11	26	11	1	0	4	1	6	31
Cl.Cl.NCC(C(=O)Nc1cc(Br)c(-c2ccnc3[nH]ccc23)s1)c1ccccc1 (stereo not shown) [GSK1269851]	18	0	23	0	15	0	0	0	0	22	7	100	25	11	8	0	0	7	0	95.5
CN1CCN(Cc2cccc(-c3ccc4c(Nc5ccc(Oc6ccccc6)cc5)ccnc4c3)c2)CC1 [GW578342]	5	12	0	0	2	16	0	26	0	0	0	15	31	49	3	0	0	88	12	0
COC(=O)Nc1nc2cc(Oc3ccc(NC(=O)Nc4cc(C(F)(F)F)ccc4F)cn3)ccc2[nH]1.Cl.Cl [GW681170]	12	0	0	0	13	55	8	22	7	0	6	8	22	39	9	16	0	24	0	87
